17 compounds from PubChem BioAssay (NCI) can be followed below.

Test systems include T-47D breast; BT-549 breast; MDA-MB-435 melanoma; SW-620 colon; MCF7 breast; HCT-116 colon; HCC-2998 colon; KM12 colon.
What all share (assay): NCI-60 one-dose screen, 48 h (100 = growth as untreated, 0 = no growth, -100 = all killed)
Common to all, as to settings: 10 µM unless noted

Compounds without any hit were thinned out: in the full panel of roughly 83,000, 20% have a hit.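 Plates (96-well) were seeded with cells, treated with compound at one concentration, and incubated for 48 hours before percent growth was determined.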 Unmarked numbers belong to inactive results. Calls of active or inactive are those of the source. How the source made its calls: active means growth percent below 10; inactive means the rest.

As for `O=C(Nc1cccc(Cl)c1)c1cc([N+](=O)[O-])ccc1O`, the growth in the test on T-47D breast was 41.9%; in the test on BT-549 breast it was 66.5%; with MDA-MB-435 melanoma, 60.4%; in the test on SW-620 colon, 58.7%; in the test on MCF7 breast, 42.9%; in the test on HCT-116 colon, 45.9%. Besides, the growth was 29.2% in the test with HCC-2998 colon and 43.1% in the test with KM12 colon.
Take `COc1cc(Cn2c(SCCC(=O)Nc3ccc(F)cc3)nc3ccccc3c2=O)cc(OC)c1OC`: the growth was 77.8% in the test with T-47D breast; 92.6% with BT-549 breast; 106% with MDA-MB-435 melanoma; 97.9% with SW-620 colon; 91% in the test with MCF7 breast; 65.3% in the test on HCT-116 colon. The growth in the test on KM12 colon is 99.3%.
On to `COc1ccc(C2CC(c3cccs3)=NN2c2ccc(S(=O)(=O)NC(=O)Nc3ccc(C)cc3)cc2)cc1` (stereo not drawn), for which the growth with T-47D breast was 78.8%; in the test with BT-549 breast, 74.2%; in the test on MDA-MB-435 melanoma, 61.9%; with SW-620 colon it was 106%; in the test on MCF7 breast, 97.1%; in the test on HCT-116 colon, 85.1%. For the same compound, the growth is 109% with HCC-2998 colon and 97.4% in the test on KM12 colon.
For `Cc1cc(Nc2nc(C(=O)Nc3ccccc3)nc3ccccc23)n[nH]1`, the growth is 47% in the test on T-47D breast; 50.6% in the test with BT-549 breast; 64.9% in the test with MDA-MB-435 melanoma; 77.5% in the test on SW-620 colon; 72.1% with MCF7 breast; 45.6% in the test with HCT-116 colon. The growth in the test on HCC-2998 colon is 84.3%; in the test with KM12 colon, 28%.
Take `O=S(=O)(NCCCNc1nccc(-c2c(-c3ccc(F)c(O)c3)nc3sccn23)n1)c1ccc(Cl)cc1`: the growth is 66.1% in the test on T-47D breast; 101% with BT-549 breast; 32.5% in the test with MDA-MB-435 melanoma; 99.2% with SW-620 colon; 77.2% with MCF7 breast; 46.3% in the test with HCT-116 colon. Also, the growth with KM12 colon was 75.1%.
As for `CC(Cc1nnc(SCC(=O)Nc2ccc(I)cc2)n1N)c1ccccc1` (stereo not drawn), the growth in the test with T-47D breast was 71.2%; in the test on BT-549 breast, 97.4%; in the test on MDA-MB-435 melanoma it was 99.9%; in the test on SW-620 colon, 95.5%; with MCF7 breast it was 93.4%; in the test with HCT-116 colon, 68.6%. Besides, the growth in the test on KM12 colon was 95.8%.
With `COc1ccc(/C=C/c2nc(N3CCOCC3)c3nc(Cl)c(Cl)cc3n2)cc1OC`, the growth in the test with T-47D breast is 88.2%; in the test with BT-549 breast, 99.9%; with MDA-MB-435 melanoma, 99.8%; in the test with SW-620 colon, 109%; in the test with MCF7 breast it was 111%; in the test on HCT-116 colon it was 89.3%. The growth in the test with KM12 colon is 93.9%.
Regarding `Cc1ccc(S(=O)(=O)N2CCC(C(=O)Nc3ccc(F)cc3F)CC2)cc1`, the growth was 88.8% with T-47D breast; 96.9% in the test on BT-549 breast; 95% in the test with MDA-MB-435 melanoma; 103% with SW-620 colon; 93.2% in the test on MCF7 breast; 101% in the test with HCT-116 colon. Besides, the growth in the test on KM12 colon is 109%.
With `Cc1cc(C(=O)CSc2nc3ccccc3c(=O)[nH]2)c(C)n1C`, the growth in the test on T-47D breast is 79.9%; in the test on BT-549 breast it was 89.8%; with MDA-MB-435 melanoma, 101%; with SW-620 colon it was 102%; with MCF7 breast, 95.1%; in the test on HCT-116 colon it was 106%. In the test with KM12 colon, the growth is 96.7%.
With `COc1ccc(OC)c(NC(=O)c2cc(S(=O)(=O)N3CCc4ccccc43)ccc2OC)c1`, the growth is 93.4% with T-47D breast; 104% in the test with BT-549 breast; 96.1% in the test on MDA-MB-435 melanoma; 96.7% in the test on SW-620 colon; 113% in the test on MCF7 breast; 72.2% with HCT-116 colon. Also, the growth in the test with KM12 colon was 111%.
Turning to `Cn1c(C(N)=O)cc2c1-c1nc(NC3CCCCC3)ncc1CCC2`, the growth with T-47D breast is 105%; with BT-549 breast, 80.7%; in the test on MDA-MB-435 melanoma, 96.5%; in the test on SW-620 colon, 89.7%; in the test with MCF7 breast, 90.6%; in the test on HCT-116 colon, 88.1%. In addition, the growth was 97.5% in the test on HCC-2998 colon and 104% in the test with KM12 colon.
Take `Cc1ccc2c(c1)C(=O)C(c1c(-c3[nH]c(=O)c4ccc(C)cc4c3O)c(O)c3ccccc3c1O)=NC2=O`: the growth is 11.9% with T-47D breast; 32.7% in the test on BT-549 breast; 30.7% with MDA-MB-435 melanoma; 7.11% (active) with SW-620 colon; 12.3% in the test on MCF7 breast; 12.9% in the test with HCT-116 colon. Moreover, the growth was 62% in the test on HCC-2998 colon and 18.5% in the test on KM12 colon.
Regarding `COc1cc(NS(C)(=O)=O)ccc1Nc1c2ccc([N+](=O)[O-])cc2nc2c(C)cccc12`, the growth was 1.78% (active) in the test with T-47D breast; 27% in the test on BT-549 breast; 27.2% with MDA-MB-435 melanoma; 18.8% with SW-620 colon; 15.6% in the test on MCF7 breast; 22.9% in the test with HCT-116 colon. Moreover, the growth in the test with HCC-2998 colon is -1.86% (active); in the test on KM12 colon, -29.1% (active).
Consider `CC(=O)/C=C/c1cc2cc(Cl)ccc2[nH]c1=O`, for which the growth was 50% with T-47D breast; 65.5% in the test on BT-549 breast; 94.2% with MDA-MB-435 melanoma; 80.4% in the test with SW-620 colon; 30.5% in the test with MCF7 breast; 48.1% in the test on HCT-116 colon. Besides, the growth with HCC-2998 colon was 95.2%; with KM12 colon it was 60%.
With `CCN(Cc1ccc(CN(CC)C(=O)C(Br)Br)cc1)C(=O)C(Br)Br`, the growth with T-47D breast was 27.9%; with BT-549 breast it was 36%; with MDA-MB-435 melanoma it was 22.3%; with SW-620 colon it was 21.6%; with MCF7 breast, 24.4%; in the test on HCT-116 colon, -21% (active). Moreover, the growth in the test on HCC-2998 colon was 18.8%; in the test with KM12 colon it was 4.49% (active).
`CCN(C(=O)c1cc2ccccc2[nH]1)[C@H]1CCC[C@@H](NCc2ccc(OC)cc2)C1`: the growth is 82.7% in the test on T-47D breast; 102% in the test with BT-549 breast; 93.1% with MDA-MB-435 melanoma; 91.2% with SW-620 colon; 84% in the test on MCF7 breast; 92.1% in the test on HCT-116 colon. For the same compound, the growth with HCC-2998 colon is 78.3%; in the test on KM12 colon, 90.4%.
Turning to `Cc1ccc(Cn2c(-c3nonc3N)nc3ccccc32)cc1`, the growth in the test on T-47D breast was 74.6%; in the test with BT-549 breast, 68.3%; with MDA-MB-435 melanoma, -30.8% (active); with SW-620 colon it was 28.4%; with MCF7 breast, 55.5%; in the test on HCT-116 colon, 58.2%. The growth in the test with KM12 colon was 31.6%.
